According to PubChem BioAssay (NCATS):
Values joined by “and” are separate entries in the source; they are usually repeats but may differ in a detail not shown here. Equal entries are not always repeated. Records with an inconclusive call do not appear. Unmarked numbers belong to inactive results. The call rests on the fitted dose curve; in most records, active means well fitted activation curve with a large enough effect in the signal ratio (not every such curve was filed as active); inconclusive means small, poorly fitted or top-dose-only effect, or a change in a side signal; inactive means flat fitted curve, though single readings scatter; the % refers to the signal ratio.

Test: qHTS assay for small molecule activators of the p53 signaling pathway (AID 651743); further: series mostly up to about 92 µM; % of control where 0% means no effect
Details: HCT-116 p53RE-bla, beta-lactamase FRET ratio, 16 h; active compounds read high
Text: National Center for Advancing Translational Sciences [NCATS] NIH Chemical Genomics Center [NCGC] U.S. Environmental Protection Agency [EPA] National Institutes of Environmental Health Sciences [NIEHS] National Toxicology Program [NTP] Assay Overview: p53, a tumor suppressor protein, is activated following cellular insult, including DNA damage and other cellular stresses. The activation of p53 regulates cell fate by inducing DNA repair, cell cycle arrest, apoptosis, or cellular senescence. The activation of p53, therefore, is a good indicator of DNA damage and other cellular stresses. The CellSensor p53RE-bla HCT-116 cell line (Invitrogen) contains a stably integrated beta-lactamase reporter gene under control of the p53 response elements. The activation of the report gene under culture conditions can be detected by fluorescence intensity. This cell line can be used to screen chemicals in a 1536-well plate format and to identify agonists that activate p53 signaling pathway.
Assay Protocol Summary: The p53RE-bla cells were dispensed at 4,000 cells/5 ul/well in 1536-well black wall/clear bottom plates using a Multidrop dispenser. After the assay plates were incubated at a 37 C/5% CO2 incubator for 5 hours, 23 nL of compounds dissolved in DMSO, positive controls or DMSO only was transferred to the assay plate by a pin tool. The plates were incubated at 37 C for 16 hours. After 1 uL of LiveBLAzer B/G FRET substrate was added using a Flying Reagent Dispenser, the plates were incubated at room temperature for 2 hours, and fluorescence intensity was measured by an Envision plate reader.

| Structure (SMILES) | activation |
| --- | --- |
| Cc1nnc(NS(=O)(=O)c2ccc(N)cc2)s1 | -1.27% |
| O=C(N[C@H](CO)[C@H](O)c1ccc([N+](=O)[O-])cc1)C(Cl)Cl | 0.234% and 2.8% |
| NNC(=O)c1ccncc1 | 0.245% |
| CC(=O)[C@H]1CC[C@H]2[C@@H]3CCC4=CC(=O)CC[C@]4(C)[C@H]3CC[C@]12C | -1.4% and -5.04% and -4.98% |
| NC(N)=NC(N)=NCCc1ccccc1 | 7.9% and 8.21% |
| Cc1ccnc2c1NC(=O)c1cccnc1N2C1CC1 | -7.19% |
| OC(Cn1cncn1)(Cn1cncn1)c1ccc(F)cc1F | -0.436% |
| CC[C@H](C)C(=O)O[C@H]1C[C@@H](C)C=C2C=C[C@H](C)[C@H](CC[C@@H]3C[C@@H](O)CC(=O)O3)[C@H]21 | -3.22% |
| CC1=NN(c2ccccc2)C(=O)C1 | -1.06% and 1.05% |
| O=C(O)c1cc(=O)[nH]c(=O)[nH]1 | -1.01% |
| COc1ccc2cc3[n+](cc2c1OC)CCc1cc2c(cc1-3)OCO2 | 9.7% |
| Cc1ncc([N+](=O)[O-])n1CCO | -1.78% |
| Cc1cc(NS(=O)(=O)c2ccc(N)cc2)no1 | -3.47% |
| Cc1noc(NS(=O)(=O)c2ccc(N)cc2)c1C | -3.81% and -3.88% |
| S=P(N1CC1)(N1CC1)N1CC1 | 23.1% |
| CCc1cc(C(N)=S)ccn1 | -0.635% and 1.18% |
